# In ChEMBL document CHEMBL2218924, “A broad activity screen in support of a chemogenomic map for kinase signalling research and drug discovery” (Biochem J, 2013):
# What was measured:
# [1] = target: T1, Ephrin type-A receptor 3 (Homo sapiens) (UniProt P29320); settings: at 10 µM
# T1 sequence (whole entry): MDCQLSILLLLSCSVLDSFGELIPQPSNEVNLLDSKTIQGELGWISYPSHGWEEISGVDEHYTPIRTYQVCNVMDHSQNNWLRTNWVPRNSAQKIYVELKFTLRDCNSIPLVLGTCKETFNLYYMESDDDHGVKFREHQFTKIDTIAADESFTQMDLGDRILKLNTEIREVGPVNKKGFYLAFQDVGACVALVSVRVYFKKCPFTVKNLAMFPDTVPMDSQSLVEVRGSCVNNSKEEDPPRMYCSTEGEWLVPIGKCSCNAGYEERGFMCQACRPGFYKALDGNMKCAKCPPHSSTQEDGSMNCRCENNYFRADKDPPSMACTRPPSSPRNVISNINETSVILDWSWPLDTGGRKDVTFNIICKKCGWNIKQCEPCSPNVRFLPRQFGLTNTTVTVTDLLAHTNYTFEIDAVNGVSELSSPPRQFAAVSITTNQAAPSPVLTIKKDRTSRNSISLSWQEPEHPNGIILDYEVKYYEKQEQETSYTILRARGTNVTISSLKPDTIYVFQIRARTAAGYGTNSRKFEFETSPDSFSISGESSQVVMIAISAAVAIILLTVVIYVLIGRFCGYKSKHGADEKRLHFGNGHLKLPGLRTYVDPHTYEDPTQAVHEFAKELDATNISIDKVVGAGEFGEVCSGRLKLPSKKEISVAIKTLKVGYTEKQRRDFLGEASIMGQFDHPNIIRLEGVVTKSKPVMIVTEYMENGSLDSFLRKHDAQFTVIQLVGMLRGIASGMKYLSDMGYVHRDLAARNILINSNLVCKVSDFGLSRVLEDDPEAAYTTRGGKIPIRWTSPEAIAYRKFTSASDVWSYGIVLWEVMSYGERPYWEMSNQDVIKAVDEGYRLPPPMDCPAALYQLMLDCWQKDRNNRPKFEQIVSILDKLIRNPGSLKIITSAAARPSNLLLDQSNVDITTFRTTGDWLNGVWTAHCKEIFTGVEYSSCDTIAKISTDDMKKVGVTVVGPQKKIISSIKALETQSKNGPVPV
# [2] = target: Ephrin type-A receptor 4 (Homo sapiens) (UniProt P54764); settings: at 1 µM
# [3] = target: Ephrin type-A receptor 4 (Homo sapiens) (UniProt P54764); settings: at 10 µM
# [4] = target: Ephrin type-A receptor 5 (Homo sapiens) (UniProt P54756); settings: at 1 µM
# [5] = target: Ephrin type-A receptor 5 (Homo sapiens) (UniProt P54756); settings: at 10 µM
# [6] = target: Ephrin type-A receptor 7 (Homo sapiens) (UniProt Q15375); settings: at 1 µM
# [7] = target: Ephrin type-A receptor 7 (Homo sapiens) (UniProt Q15375); settings: at 10 µM
# [8] = target: T2, Ephrin type-A receptor 8 (Homo sapiens) (UniProt P29322); settings: at 1 µM
# T2 sequence (whole entry): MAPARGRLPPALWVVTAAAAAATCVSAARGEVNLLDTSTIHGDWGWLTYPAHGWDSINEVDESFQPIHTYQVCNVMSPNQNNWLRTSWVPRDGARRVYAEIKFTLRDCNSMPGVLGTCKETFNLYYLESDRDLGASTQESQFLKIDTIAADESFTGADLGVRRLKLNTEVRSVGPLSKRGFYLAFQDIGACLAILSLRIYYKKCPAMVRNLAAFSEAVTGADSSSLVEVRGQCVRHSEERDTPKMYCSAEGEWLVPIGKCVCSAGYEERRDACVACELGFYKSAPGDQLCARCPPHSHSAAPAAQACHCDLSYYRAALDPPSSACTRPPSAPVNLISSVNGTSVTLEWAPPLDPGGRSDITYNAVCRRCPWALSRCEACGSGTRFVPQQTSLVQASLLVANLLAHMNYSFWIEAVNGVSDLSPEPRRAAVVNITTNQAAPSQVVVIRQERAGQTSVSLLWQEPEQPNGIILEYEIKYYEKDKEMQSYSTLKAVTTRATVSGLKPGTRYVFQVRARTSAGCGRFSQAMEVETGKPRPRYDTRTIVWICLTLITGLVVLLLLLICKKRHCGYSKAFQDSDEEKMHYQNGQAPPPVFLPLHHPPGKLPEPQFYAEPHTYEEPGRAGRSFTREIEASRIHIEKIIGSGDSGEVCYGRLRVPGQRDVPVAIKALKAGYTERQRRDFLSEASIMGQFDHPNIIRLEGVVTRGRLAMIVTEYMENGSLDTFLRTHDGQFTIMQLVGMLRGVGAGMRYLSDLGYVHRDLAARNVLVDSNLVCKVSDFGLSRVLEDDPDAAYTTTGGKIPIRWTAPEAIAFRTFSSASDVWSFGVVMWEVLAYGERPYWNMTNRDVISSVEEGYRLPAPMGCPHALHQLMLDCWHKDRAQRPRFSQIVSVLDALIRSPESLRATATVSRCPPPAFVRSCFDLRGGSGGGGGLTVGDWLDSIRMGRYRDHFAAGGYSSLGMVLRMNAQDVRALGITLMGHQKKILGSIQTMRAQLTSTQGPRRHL
# [9] = target: T2, Ephrin type-A receptor 8 (Homo sapiens); settings: at 10 µM
# [10] = target: T3, Ephrin type-B receptor 2 (Homo sapiens) (UniProt P29323); settings: at 1 µM
# T3 sequence (whole entry): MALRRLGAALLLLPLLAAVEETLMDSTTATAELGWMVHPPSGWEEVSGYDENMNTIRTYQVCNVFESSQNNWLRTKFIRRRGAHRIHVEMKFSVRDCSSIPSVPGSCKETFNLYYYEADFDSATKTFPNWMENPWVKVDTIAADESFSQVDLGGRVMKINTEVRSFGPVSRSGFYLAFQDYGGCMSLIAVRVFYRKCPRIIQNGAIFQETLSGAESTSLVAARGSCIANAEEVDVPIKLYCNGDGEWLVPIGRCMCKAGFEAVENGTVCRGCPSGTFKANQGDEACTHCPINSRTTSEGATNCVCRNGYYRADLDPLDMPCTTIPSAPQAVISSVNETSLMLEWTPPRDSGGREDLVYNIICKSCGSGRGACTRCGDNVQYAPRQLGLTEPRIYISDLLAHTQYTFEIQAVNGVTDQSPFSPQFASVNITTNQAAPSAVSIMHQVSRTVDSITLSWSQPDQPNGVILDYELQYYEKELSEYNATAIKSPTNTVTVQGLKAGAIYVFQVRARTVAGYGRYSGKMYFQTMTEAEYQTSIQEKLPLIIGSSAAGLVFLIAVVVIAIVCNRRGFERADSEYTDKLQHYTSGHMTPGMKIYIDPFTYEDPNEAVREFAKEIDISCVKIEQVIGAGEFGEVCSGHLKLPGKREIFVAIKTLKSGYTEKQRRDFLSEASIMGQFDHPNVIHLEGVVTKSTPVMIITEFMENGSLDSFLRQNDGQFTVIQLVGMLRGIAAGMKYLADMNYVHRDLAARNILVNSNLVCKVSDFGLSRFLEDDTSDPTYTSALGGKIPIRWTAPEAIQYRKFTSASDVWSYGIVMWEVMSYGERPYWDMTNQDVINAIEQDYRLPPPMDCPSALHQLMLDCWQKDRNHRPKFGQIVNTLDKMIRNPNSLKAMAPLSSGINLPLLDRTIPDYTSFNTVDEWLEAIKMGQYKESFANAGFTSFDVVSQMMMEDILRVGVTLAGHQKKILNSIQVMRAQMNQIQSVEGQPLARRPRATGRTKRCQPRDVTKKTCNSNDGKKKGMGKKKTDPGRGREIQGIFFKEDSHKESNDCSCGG
# [11] = target: T3, Ephrin type-B receptor 2 (Homo sapiens); settings: at 10 µM
# [12] = target: T4, Ephrin type-B receptor 3 (Homo sapiens) (UniProt P54753); settings: at 1 µM
# T4 sequence (whole entry): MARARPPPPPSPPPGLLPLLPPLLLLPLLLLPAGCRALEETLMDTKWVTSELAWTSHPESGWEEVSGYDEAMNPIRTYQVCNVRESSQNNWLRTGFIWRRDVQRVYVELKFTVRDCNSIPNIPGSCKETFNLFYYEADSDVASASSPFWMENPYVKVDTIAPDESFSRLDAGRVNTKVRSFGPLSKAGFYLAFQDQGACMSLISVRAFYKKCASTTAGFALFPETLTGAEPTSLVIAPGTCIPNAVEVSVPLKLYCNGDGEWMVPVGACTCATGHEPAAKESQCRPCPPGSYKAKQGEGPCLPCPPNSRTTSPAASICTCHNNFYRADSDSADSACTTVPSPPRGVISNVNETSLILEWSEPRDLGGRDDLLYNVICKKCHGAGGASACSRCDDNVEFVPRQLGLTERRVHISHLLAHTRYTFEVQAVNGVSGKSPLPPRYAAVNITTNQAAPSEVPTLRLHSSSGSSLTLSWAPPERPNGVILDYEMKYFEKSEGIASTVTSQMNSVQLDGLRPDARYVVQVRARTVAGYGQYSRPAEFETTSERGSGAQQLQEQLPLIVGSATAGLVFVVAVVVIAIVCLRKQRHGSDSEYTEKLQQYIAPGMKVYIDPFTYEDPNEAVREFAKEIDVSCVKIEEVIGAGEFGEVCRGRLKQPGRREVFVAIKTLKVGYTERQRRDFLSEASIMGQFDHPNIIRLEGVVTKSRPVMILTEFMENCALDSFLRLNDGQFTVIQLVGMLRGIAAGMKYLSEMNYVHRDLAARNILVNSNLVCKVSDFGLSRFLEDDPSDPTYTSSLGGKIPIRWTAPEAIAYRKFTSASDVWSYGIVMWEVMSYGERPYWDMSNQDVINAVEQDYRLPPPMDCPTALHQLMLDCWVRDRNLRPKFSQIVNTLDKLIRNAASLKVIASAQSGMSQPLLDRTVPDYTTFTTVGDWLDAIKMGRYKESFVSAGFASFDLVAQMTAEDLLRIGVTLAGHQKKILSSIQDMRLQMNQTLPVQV
# [13] = target: T4, Ephrin type-B receptor 3 (Homo sapiens); settings: at 10 µM
# [14] = target: T5, Ephrin type-B receptor 4 (Homo sapiens) (UniProt P54760); settings: at 1 µM
# T5 sequence (whole entry): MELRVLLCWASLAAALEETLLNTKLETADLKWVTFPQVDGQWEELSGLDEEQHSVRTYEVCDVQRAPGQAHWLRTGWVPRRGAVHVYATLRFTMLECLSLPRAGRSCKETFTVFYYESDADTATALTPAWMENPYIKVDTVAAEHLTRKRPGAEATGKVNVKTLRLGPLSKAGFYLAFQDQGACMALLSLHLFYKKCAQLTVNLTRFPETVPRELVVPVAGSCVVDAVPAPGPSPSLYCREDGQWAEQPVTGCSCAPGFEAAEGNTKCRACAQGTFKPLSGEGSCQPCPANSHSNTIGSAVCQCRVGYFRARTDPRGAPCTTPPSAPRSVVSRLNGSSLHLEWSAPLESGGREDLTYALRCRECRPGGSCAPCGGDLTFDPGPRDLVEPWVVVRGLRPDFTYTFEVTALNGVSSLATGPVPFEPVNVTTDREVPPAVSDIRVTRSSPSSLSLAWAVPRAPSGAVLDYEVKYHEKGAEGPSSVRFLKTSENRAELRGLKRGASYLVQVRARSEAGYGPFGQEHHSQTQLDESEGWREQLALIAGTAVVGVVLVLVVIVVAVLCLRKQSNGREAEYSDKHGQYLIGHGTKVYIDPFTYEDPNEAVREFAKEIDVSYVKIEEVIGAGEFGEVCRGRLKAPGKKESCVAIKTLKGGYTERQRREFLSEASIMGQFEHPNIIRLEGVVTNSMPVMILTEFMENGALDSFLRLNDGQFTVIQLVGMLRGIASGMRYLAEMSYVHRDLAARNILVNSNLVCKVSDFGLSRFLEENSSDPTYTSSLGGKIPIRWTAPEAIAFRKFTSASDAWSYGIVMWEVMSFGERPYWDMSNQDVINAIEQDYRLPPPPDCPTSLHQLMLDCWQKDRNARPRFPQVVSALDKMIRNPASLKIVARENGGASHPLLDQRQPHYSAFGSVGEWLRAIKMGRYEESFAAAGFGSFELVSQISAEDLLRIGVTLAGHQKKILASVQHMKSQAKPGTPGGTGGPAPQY
# [15] = target: T5, Ephrin type-B receptor 4 (Homo sapiens); settings: at 10 µM
# [16] = target: Receptor tyrosine-protein kinase erbB-4 (Homo sapiens) (UniProt Q15303); settings: at 1 µM
# [17] = target: Focal adhesion kinase 1 (Homo sapiens) (UniProt Q05397); settings: at 1 µM
# Chain of Ephrin type-A receptor 4 (Homo sapiens) (P54764 whole entry): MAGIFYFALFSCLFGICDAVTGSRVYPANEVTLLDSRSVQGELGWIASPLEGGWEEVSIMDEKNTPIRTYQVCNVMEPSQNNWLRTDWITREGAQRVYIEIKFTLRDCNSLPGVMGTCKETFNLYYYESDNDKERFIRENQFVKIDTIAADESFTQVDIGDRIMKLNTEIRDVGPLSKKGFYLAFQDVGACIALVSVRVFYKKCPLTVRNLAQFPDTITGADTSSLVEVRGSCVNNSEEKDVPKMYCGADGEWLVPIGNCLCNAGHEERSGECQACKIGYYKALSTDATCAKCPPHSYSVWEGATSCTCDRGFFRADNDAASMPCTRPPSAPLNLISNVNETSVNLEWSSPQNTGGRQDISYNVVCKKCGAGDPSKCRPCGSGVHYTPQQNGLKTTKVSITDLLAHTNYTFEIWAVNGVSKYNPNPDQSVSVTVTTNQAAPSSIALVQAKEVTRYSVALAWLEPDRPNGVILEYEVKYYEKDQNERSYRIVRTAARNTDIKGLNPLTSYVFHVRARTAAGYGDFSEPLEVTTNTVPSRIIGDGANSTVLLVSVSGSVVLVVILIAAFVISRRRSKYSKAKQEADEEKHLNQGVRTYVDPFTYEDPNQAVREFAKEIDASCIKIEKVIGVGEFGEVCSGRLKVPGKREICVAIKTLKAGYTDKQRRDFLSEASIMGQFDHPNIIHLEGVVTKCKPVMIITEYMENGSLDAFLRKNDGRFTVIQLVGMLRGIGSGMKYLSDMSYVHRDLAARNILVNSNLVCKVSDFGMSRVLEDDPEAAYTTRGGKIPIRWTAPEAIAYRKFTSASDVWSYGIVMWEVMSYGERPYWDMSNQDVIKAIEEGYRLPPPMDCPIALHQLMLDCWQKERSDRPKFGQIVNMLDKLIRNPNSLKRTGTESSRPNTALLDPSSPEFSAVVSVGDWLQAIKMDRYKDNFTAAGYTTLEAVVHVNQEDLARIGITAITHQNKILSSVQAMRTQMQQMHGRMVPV
# Chain of Ephrin type-A receptor 7 (Homo sapiens) (Q15375 28-998 limits assumed): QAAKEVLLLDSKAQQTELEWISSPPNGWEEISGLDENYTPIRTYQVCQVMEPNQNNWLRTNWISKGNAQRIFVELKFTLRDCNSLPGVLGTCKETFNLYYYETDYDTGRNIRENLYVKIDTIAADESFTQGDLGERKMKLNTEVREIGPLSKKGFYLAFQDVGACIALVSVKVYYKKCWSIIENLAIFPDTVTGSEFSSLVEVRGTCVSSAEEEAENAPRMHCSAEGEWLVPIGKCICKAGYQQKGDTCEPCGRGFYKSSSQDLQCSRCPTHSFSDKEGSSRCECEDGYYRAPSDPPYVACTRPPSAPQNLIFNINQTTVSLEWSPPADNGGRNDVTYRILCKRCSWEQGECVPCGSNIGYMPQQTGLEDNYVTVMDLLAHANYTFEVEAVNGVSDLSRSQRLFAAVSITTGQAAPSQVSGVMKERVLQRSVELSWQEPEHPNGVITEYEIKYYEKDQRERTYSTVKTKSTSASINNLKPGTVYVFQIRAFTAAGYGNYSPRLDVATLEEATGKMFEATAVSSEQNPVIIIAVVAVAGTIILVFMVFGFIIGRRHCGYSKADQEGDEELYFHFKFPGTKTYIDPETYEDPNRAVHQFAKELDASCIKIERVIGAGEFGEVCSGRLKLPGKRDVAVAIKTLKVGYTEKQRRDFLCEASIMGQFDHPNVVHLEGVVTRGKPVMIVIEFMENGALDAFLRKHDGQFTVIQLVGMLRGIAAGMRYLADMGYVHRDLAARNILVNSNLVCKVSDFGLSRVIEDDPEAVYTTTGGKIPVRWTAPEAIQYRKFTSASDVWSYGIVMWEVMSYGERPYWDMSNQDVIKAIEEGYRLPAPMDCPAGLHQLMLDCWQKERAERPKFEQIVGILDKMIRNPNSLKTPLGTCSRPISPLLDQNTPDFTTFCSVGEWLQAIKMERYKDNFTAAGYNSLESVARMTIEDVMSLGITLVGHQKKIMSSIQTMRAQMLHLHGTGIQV
# Chain of Ephrin type-A receptor 5 (Homo sapiens) (P54756 whole entry): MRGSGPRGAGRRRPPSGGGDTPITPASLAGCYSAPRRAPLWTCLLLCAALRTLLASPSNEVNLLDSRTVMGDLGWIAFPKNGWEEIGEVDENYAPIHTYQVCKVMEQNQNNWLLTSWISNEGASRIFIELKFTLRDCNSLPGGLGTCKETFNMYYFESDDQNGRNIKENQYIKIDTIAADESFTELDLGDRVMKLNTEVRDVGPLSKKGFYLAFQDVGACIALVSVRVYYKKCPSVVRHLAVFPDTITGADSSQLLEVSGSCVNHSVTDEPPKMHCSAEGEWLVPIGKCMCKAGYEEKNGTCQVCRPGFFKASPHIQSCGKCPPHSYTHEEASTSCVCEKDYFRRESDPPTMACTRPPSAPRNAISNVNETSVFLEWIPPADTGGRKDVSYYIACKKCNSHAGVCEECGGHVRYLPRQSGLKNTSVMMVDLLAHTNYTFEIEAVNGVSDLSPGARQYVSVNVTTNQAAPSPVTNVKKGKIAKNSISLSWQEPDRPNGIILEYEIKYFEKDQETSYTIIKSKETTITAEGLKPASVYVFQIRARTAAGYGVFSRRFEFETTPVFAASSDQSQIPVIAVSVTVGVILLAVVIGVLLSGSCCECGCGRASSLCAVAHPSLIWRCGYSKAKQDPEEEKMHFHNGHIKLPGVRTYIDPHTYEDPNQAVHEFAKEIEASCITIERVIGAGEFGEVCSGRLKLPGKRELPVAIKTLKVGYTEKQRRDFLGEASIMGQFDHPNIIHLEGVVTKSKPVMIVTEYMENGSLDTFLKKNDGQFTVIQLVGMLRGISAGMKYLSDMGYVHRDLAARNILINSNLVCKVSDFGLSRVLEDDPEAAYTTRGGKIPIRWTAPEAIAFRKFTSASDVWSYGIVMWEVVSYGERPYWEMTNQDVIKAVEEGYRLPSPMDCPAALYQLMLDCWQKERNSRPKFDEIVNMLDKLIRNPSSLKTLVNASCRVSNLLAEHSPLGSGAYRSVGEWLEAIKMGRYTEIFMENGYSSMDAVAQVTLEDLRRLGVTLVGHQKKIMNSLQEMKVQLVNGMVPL
# Chain of Receptor tyrosine-protein kinase erbB-4 (Homo sapiens) (Q15303 whole entry): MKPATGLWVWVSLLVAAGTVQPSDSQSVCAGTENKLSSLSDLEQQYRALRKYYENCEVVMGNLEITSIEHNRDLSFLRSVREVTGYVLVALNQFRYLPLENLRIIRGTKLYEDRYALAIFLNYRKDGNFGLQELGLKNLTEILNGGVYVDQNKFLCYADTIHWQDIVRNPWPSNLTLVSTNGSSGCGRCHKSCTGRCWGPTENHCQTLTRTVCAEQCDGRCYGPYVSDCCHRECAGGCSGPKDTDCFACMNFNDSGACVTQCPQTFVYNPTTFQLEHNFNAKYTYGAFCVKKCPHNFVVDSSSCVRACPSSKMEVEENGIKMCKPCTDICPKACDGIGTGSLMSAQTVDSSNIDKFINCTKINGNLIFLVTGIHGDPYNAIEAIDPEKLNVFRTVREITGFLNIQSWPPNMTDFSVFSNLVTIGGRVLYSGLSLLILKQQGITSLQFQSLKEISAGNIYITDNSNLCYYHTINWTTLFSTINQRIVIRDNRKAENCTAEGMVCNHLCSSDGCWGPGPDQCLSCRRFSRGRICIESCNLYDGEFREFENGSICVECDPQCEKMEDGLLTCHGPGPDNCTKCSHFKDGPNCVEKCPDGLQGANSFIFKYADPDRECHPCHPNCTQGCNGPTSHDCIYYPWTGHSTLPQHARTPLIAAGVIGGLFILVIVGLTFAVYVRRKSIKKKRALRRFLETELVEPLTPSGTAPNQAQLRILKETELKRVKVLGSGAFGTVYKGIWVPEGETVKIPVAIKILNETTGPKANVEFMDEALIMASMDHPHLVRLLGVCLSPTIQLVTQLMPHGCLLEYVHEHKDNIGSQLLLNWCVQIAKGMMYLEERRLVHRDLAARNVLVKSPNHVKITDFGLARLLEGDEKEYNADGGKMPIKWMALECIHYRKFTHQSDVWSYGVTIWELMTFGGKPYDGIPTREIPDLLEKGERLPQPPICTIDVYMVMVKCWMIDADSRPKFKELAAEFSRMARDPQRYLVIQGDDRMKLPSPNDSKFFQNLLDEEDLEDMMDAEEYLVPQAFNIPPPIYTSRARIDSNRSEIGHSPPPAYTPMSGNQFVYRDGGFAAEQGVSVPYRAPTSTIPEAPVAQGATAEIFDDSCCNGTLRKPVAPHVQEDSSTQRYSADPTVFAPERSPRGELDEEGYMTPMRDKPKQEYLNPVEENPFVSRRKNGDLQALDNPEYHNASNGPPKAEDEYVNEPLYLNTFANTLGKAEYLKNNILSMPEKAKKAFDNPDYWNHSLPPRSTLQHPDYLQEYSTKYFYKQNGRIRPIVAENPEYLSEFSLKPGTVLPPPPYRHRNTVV
smiles,measurement,setting,value
CO[C@@H]1[C@H](N(C)C(=O)c2ccccc2)C[C@H]2O[C@]1(C)n1c3ccccc3c3c4c(c5c6ccccc6n2c5c31)C(=O)NC4,residual activity,[1],99%
same,residual activity,[2],103%
same,residual activity,[3],90%
same,residual activity,[4],97%
same,residual activity,[5],86%
same,residual activity,[6],94%
same,residual activity,[7],70%
same,residual activity,[8],94%
same,residual activity,[9],97%
same,residual activity,[10],111%
same,residual activity,[11],222%
same,residual activity,[12],119% (inactive)
same,residual activity,[13],130%
same,residual activity,[14],107%
same,residual activity,[15],372%
same,residual activity,[16],67%
same,residual activity,[17],90%
